Records with an inconclusive call do not appear. Active and inactive are the calls of the source. Rule for the calls, unless noted: active = hit-call score of the fitted dose curve at least 0.9, where 1 is the maximum; inactive = score below 0.9.
Tests used:
[1] = ATG_NFI_CIS: Attagene CIS-FACTORIAL HepG2 Assay for human Nuclear Factor I (NFI) (AID 2282989); conditions: HepG2 cis-regulatory reporter, NFI response element transcription; actives raise or lower the signal
Method in brief: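 Reporter transcripts were measured by RT-PCR with fluorescent primer extension and capillary electrophoresis 24 h post-treatment. HepG2 cells carried transiently transfected cis-regulated reporter constructs reporting endogenous factor activity; gain or loss fitted against DMSO baseline.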

[2] = biological target: Myc proto-oncogene protein (Homo sapiens) (UniProt P01106); assay: ATG_Myc_CIS: Attagene CIS-FACTORIAL HepG2 Assay for human Myelocytomatosis (Myc) Proto-Oncogene Transcription Factor (AID 2282990); conditions: HepG2, Attagene cis-reporter transcription factor activity; actives raise or lower the signal
Chain of Myc proto-oncogene protein (Homo sapiens) (P01106 whole entry, looked up): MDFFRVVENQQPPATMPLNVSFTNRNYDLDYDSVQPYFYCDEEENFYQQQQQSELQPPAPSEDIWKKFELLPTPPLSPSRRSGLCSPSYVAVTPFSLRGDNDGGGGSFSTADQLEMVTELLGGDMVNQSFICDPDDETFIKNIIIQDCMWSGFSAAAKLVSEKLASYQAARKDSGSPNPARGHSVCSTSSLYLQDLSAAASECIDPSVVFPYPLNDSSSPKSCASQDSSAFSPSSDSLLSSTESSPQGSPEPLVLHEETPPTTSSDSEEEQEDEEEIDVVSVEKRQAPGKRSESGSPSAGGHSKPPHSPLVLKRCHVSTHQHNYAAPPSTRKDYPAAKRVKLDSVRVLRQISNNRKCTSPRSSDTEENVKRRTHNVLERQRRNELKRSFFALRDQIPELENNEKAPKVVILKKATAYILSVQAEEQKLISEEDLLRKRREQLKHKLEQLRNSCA
Method in brief: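 Transiently transfected HepG2 cells bearing cis-promoter reporter units for endogenous transcription factors; 24 h exposure. Reporter mRNA measured by RT-PCR, 6-FAM primer extension, HpaI cut and capillary electrophoresis; bidirectional fit relative to DMSO.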

[3] = ATG_NF_kB_CIS: Attagene CIS-FACTORIAL HepG2 Assay for human Nuclear Factor Kappa B (NF-kB) (AID 2282991); conditions: HepG2 Attagene cis-factorial NF-kB reporter mRNA; actives raise or lower the signal
Method in brief: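 Endogenous transcription factor activity in HepG2 was captured via cis-regulated reporter constructs; after 24 h dosing, reporter mRNA was reverse-transcribed, amplified, fluorescently labelled and sized by capillary electrophoresis, with activity fitted bidirectionally relative to DMSO.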

[4] = ATG_NRF2_ARE_CIS: Attagene CIS-FACTORIAL HepG2 Assay for human Nuclear Factor Erythroid 2 Related Factor 2 (NFR2) response to Antioxidant Response Elements (ARE) (AID 2282992); conditions: HepG2 Attagene ARE/NRF2 reporter, transcription factor activity; actives raise or lower the signal;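 for AC50: reporter mRNA level measured by RT-PCR and capillary electrophoresis fluorescence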
Method in brief: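 Fluorescence intensity of reporter-specific cDNA fragments, separated by capillary electrophoresis, reflects mRNA induction in transfected HepG2 cells at 24 h. Activity is fitted bidirectionally, DMSO serving as baseline.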

[5] = ATG_Oct_MLP_CIS: Attagene CIS-FACTORIAL HepG2 Assay for human Octamer-Binding Transcription Factor (Oct) (AID 2282993); conditions: HepG2 Attagene cis-factorial Oct reporter, mRNA; actives raise or lower the signal
Method in brief: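 Readout is reporter transcript level from RT-PCR with fluorescent primer extension and capillary electrophoresis, fitted in both directions against DMSO. Transfected HepG2 reporter units report endogenous factor activity after 24 h dosing.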

[6] = biological target: Cellular tumor antigen p53 (Homo sapiens) (UniProt P04637); assay: ATG_p53_CIS: Attagene CIS-FACTORIAL HepG2 Assay for human p53 Transcription Factor (AID 2282994); conditions: HepG2 p53 cis-element reporter, Attagene mRNA; actives raise or lower the signal
Chain of Cellular tumor antigen p53 (Homo sapiens) (P04637 whole entry, looked up): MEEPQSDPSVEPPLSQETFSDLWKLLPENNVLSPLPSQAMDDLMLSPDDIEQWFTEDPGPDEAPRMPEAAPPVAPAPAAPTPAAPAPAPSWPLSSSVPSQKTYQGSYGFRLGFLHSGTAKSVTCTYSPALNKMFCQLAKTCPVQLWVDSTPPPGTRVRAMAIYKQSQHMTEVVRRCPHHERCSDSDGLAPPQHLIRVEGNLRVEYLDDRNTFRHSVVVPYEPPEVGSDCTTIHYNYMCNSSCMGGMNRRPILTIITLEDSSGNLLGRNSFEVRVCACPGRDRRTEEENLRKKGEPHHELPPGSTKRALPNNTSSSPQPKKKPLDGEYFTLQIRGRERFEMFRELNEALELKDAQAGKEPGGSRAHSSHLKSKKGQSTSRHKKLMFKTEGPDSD
Method in brief: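 Transiently transfected HepG2 (multiple cis reporter transcription units); exposure 24 h; reporter RNA via RT-PCR, 6-FAM extension, 2 h HpaI digest at 37 C, CE detection; DMSO baseline.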

[7] = biological target: human Peroxisome Proliferator-activated Receptor delta (PPARd), PPARD (gene 5467) (UniProt Q03181); assay: ATG_PPARd_TRANS: Attagene TRANS-FACTORIAL HepG2 Assay for human Peroxisome Proliferator-activated Receptor delta (PPARd) (AID 2283002; active = hit-call score of the fitted dose curve at least 0.9, where 1 is the maximum)
Chain of human Peroxisome Proliferator-activated Receptor delta (PPARd), PPARD (gene 5467) (Q03181 whole entry, looked up, the tested form may be a part): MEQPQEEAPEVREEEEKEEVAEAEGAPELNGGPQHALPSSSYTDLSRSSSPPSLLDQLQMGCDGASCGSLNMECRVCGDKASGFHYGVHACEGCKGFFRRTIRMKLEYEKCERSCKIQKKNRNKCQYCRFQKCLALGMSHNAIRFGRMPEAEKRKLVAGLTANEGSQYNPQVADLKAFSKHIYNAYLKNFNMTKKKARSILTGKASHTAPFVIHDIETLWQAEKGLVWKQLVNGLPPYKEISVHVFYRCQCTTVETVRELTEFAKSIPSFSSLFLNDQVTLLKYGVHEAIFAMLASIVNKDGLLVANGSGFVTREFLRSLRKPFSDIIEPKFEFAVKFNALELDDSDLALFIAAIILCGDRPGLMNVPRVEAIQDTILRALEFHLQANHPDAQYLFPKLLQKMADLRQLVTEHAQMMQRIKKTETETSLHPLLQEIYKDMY
Method in brief: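 HepG2 cells transiently transfected with GAL4-UAS multiplexed reporter units driven by exogenous chimeric NR-GAL4 proteins; 24 h compound exposure. Reporter mRNA measured by RT-PCR, 6-FAM primer extension, HpaI digestion and capillary electrophoresis; gain of signal fitted relative to DMSO.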

[8] = biological target: Nuclear receptor subfamily 1 group I member 2 (Homo sapiens) (UniProt O75469); assay: ATG_PXR_TRANS: Attagene TRANS-FACTORIAL HepG2 Assay for human Pregnane X Receptor (PXR) (AID 2283008; active = hit-call score of the fitted dose curve at least 0.9, where 1 is the maximum)
Chain of Nuclear receptor subfamily 1 group I member 2 (Homo sapiens) (O75469 whole entry, looked up, the tested form may be a part): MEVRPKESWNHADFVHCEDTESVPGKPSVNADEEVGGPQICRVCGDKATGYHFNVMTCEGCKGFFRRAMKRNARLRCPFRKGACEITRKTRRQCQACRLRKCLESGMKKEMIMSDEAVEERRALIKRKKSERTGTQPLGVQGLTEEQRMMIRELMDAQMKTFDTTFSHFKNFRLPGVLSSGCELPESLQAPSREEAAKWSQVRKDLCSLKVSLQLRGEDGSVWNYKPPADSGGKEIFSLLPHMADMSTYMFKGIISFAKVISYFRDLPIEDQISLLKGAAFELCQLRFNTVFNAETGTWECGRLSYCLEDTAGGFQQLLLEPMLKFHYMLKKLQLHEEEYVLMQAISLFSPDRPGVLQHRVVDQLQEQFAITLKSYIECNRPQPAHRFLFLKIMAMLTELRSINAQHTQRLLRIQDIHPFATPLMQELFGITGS
Method in brief: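 Transient HepG2 transfectants carrying multiplexed reporter transcription units; PXR activity read through a Gal4 chimera. 24 h exposure. RT-PCR/CE fluorescence; upward curve fit referenced to DMSO.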

[9] = biological target: human Peroxisome Proliferator-activated Receptor alpha (PPARa), PPARA (gene 5465) (UniProt Q07869); assay: ATG_PPARa_TRANS: Attagene TRANS-FACTORIAL HepG2 Assay for human Peroxisome Proliferator-activated Receptor alpha (PPARa) (AID 2283001; active = hit-call score of the fitted dose curve at least 0.9, where 1 is the maximum)
Chain of human Peroxisome Proliferator-activated Receptor alpha (PPARa), PPARA (gene 5465) (Q07869 whole entry, looked up, the tested form may be a part): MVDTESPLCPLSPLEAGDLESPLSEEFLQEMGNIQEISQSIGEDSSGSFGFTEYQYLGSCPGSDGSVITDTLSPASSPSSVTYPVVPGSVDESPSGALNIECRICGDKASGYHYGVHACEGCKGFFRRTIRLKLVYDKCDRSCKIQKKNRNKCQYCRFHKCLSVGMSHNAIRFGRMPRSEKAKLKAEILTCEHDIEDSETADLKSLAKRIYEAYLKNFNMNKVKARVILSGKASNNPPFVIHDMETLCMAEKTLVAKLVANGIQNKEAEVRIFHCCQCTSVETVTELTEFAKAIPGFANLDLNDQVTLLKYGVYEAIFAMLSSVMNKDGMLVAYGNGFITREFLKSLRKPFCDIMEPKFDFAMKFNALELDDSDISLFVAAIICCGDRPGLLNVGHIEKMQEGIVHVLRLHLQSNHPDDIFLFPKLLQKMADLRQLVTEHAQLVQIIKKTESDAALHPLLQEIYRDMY
Method in brief: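 Transient HepG2 transfection, GAL4-UAS reporters, NR-Gal4 chimeras; 24 h compound exposure. Readout: reporter transcripts by RT-PCR, 6-FAM primer extension, HpaI digest, capillary electrophoresis. Positive direction vs DMSO baseline.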

[10] = biological target: human Retinoic Acid Receptor beta (RARb), RARB (gene 5915) (UniProt P10826); assay: ATG_RARb_TRANS: Attagene TRANS-FACTORIAL HepG2 Assay for human Retinoic Acid Receptor beta (AID 2283004; active = hit-call score of the fitted dose curve at least 0.9, where 1 is the maximum)
Chain of human Retinoic Acid Receptor beta (RARb), RARB (gene 5915) (P10826 whole entry, looked up): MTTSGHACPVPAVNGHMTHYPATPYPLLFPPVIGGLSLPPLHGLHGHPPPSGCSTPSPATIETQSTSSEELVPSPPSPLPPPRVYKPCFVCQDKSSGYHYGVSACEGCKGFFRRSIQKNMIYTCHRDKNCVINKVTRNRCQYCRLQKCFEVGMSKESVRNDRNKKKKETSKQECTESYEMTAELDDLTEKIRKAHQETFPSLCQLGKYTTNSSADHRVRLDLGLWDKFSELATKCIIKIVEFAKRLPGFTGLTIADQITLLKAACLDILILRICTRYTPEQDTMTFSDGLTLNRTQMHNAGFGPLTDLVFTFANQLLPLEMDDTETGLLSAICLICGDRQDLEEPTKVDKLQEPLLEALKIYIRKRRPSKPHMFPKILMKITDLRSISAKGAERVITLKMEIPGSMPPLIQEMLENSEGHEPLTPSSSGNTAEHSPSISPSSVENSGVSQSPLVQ
Method in brief: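 Transient transfection of HepG2 with multiple reporter units → chemical dosing, 24 h → total RNA isolation → RT with oligo(dT) → reporter-specific PCR, 6-FAM primer extension, HpaI digest → capillary electrophoresis. Positive direction vs DMSO control.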

[11] = biological target: Retinoic acid receptor alpha (Homo sapiens) (UniProt P10276); assay: ATG_RARa_TRANS: Attagene TRANS-FACTORIAL HepG2 Assay for human Retinoic Acid Receptor alpha (RARa) (AID 2283005; active = hit-call score of the fitted dose curve at least 0.9, where 1 is the maximum)
Chain of Retinoic acid receptor alpha (Homo sapiens) (P10276 whole entry, looked up, the tested form may be a part): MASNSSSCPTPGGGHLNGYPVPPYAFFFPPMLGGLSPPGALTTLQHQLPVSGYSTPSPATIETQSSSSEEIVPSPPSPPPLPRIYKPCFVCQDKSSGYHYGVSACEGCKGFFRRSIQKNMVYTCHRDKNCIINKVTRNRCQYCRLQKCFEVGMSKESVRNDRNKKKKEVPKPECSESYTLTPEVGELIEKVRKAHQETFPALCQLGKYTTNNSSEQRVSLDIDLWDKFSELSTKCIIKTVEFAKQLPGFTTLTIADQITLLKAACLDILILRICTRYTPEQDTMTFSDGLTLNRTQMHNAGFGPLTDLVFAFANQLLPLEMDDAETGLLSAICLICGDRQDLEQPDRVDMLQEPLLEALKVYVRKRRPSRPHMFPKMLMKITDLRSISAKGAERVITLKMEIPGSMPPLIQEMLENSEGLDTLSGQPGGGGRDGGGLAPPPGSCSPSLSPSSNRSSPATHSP
Method in brief: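 HepG2 transiently transfected with multiplex GAL4-UAS reporter units including a human RARa–GAL4 chimera; 24 h compound exposure. Reporter mRNA quantified by RT-PCR, 6-FAM labeling and capillary electrophoresis; gain of signal versus DMSO.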

[12] = biological target: Peroxisome proliferator-activated receptor gamma (Homo sapiens) (UniProt P37231); assay: ATG_PPARg_TRANS: Attagene TRANS-FACTORIAL HepG2 Assay for human Peroxisome Proliferator-activated Receptor-gamma (PPARg) (AID 2283007; active = hit-call score of the fitted dose curve at least 0.9, where 1 is the maximum)
Chain of Peroxisome proliferator-activated receptor gamma (Homo sapiens) (P37231 whole entry, looked up, the tested form may be a part): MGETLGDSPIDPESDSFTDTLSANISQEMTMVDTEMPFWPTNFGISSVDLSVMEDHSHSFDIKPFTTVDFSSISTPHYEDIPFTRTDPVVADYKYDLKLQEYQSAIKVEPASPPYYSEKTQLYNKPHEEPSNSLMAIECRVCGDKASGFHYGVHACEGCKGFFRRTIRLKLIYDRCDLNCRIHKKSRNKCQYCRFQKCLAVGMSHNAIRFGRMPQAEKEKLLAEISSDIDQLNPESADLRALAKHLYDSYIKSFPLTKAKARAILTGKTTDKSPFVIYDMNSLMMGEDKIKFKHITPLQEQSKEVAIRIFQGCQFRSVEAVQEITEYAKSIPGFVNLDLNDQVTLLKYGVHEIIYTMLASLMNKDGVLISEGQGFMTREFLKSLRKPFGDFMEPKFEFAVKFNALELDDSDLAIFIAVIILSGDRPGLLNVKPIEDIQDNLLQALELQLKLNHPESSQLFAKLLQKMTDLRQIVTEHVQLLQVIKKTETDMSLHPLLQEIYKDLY
Method in brief: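 A TRANS-format multiplexed reporter assay measures activity of an exogenous chimeric NR-Gal4 protein in HepG2 cells. After 24 h of chemical exposure, reporter transcripts are amplified, fluorescently labelled and sized by capillary electrophoresis, with gain of signal scored against DMSO.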

[13] = biological target: human Retinoic Acid Receptor gamma (RARg), RARG (gene 5916) (UniProt P13631); assay: ATG_RARg_TRANS: Attagene TRANS-FACTORIAL HepG2 Assay for human Retinoic Acid Receptor gamma (RARg) (AID 2283009; active = hit-call score of the fitted dose curve at least 0.9, where 1 is the maximum)
Chain of human Retinoic Acid Receptor gamma (RARg), RARG (gene 5916) (P13631 whole entry, looked up, the tested form may be a part): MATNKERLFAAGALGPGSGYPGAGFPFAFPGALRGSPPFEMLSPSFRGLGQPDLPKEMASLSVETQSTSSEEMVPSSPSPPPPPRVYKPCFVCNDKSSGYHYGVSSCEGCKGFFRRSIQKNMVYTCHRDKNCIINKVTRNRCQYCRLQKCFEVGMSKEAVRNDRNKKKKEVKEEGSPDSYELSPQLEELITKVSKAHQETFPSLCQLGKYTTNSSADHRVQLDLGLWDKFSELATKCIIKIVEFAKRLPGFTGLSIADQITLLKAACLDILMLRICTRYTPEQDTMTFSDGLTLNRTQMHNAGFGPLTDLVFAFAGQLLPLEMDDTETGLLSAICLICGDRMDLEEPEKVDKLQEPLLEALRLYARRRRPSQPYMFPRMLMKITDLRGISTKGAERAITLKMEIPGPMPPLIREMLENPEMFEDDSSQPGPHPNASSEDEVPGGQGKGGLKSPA
Method in brief: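 Gain-of-signal relative to DMSO is reported from fluorescent capillary electrophoresis of RT-PCR reporter products. These came from HepG2 cells expressing transfected RARg-GAL4 chimeras with UAS reporters, harvested 24 h after dosing.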

[14] = biological target: human RAR-related Orphan Receptor beta (RORb), RORB (gene 6096) (UniProt Q92753); assay: ATG_RORb_TRANS: Attagene TRANS-FACTORIAL HepG2 Assay for human RAR-related Orphan Receptor beta (RORb) (AID 2283010; active = hit-call score of the fitted dose curve at least 0.9, where 1 is the maximum)
Chain of human RAR-related Orphan Receptor beta (RORb), RORB (gene 6096) (Q92753 whole entry, looked up, the tested form may be a part): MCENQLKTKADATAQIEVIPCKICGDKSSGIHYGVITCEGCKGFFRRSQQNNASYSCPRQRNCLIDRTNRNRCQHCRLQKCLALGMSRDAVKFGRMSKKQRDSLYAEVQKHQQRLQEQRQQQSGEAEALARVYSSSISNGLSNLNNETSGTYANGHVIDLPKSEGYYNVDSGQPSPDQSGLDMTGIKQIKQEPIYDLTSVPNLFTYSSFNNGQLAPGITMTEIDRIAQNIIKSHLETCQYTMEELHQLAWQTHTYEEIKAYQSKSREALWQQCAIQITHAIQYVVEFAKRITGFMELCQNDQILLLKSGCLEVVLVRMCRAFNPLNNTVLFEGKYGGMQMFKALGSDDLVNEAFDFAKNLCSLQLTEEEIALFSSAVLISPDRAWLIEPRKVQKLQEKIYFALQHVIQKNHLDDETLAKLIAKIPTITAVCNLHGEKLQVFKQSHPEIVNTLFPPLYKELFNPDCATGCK
Method in brief: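 Multiplexed transcription-factor reporter assay: HepG2 cells transiently carrying NR-Gal4/GAL4-UAS constructs, 24 h treatment, mRNA quantified by RT-PCR plus capillary electrophoresis fluorescence; activity scored as induction over DMSO.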

Measured: AC50

CC(=O)C(C)=O
active: [4] 37.4 µM
inactive: [1] | [2] | [3] | [5] | [6] | [7] | [8]

OCC(CO)(CO)COCC(CO)(CO)CO
inactive: [1] | [2] | [3] | [4] | [5] | [6] | [9] | [8]

Fc1c(F)c(F)c(Br)c(F)c1F
not listed: [9] | [13] | [14]
inactive: all other assays above

CC(C)=CCC[C@](C)(O)[C@@H]1CC=C(C)CC1
active: [8] 15 µM
not listed: [9]
inactive: all other assays above

CC(C)(C)NC(N)=O
inactive: [1] | [2] | [3] | [4] | [5] | [6] | [7]

COc1cccc(OC)c1
inactive: [1] | [2] | [3] | [4] | [5] | [6] | [7] | [12]

C[C@]12CC[C@H]3[C@@H](CCC4=CC(=O)CC[C@@]43C)[C@@H]1CC[C@@H]2C(=O)CO
inactive: [1] | [2] | [3] | [4] | [5] | [7] | [12]
active: [6] 42.5 µM | [8] 2.12 µM

CCCCCCCCCCCCN
inactive: [1] | [2] | [5] | [6] | [9] | [14]
active: [3] 15 µM | [4] 17.8 µM

C=C(C)C(=O)Nc1ccc(Cl)c(Cl)c1
inactive: [1] | [2] | [3] | [6] | [9] | [14]
active: [4] 13.6 µM | [5] 26.5 µM

CCCC1CCC(=O)O1 (configuration not stated)
not listed: [9] | [10] | [11] | [12] | [13]
inactive: all other assays above

COCCCOc1ccnc(CS(=O)c2nc3ccccc3[nH]2)c1C (configuration not stated)
inactive: [1] | [2] | [3] | [6] | [9] | [11] | [13]
active: [4] 36.4 µM | [8] 4.77 µM

C=C(C)C(=O)NCCCN(C)C
inactive: [1] | [2] | [3] | [4] | [5] | [6] | [8] | [14]

C=C(C)C(=O)OCc1ccccc1
not listed: [6] | [10] | [11] | [13] | [14]
inactive: all other assays above

COc1cc(C)cc(O)c1
not listed: [6] | [10] | [11] | [13]
inactive: all other assays above

CCCCCCCCCCCCOCCO
inactive: [3] | [9] | [10] | [11]
active: [1] 56.6 µM | [2] 50.2 µM | [4] 54 µM | [5] 56.5 µM | [12] 33.4 µM

CCC(C(=O)NC(N)=O)c1ccccc1 (configuration not stated)
inactive: [1] | [2] | [3] | [4] | [6] | [9] | [7] | [8]
